“And” between values parts separate entries of the source, which are not always exact repeats. Identical values can stand only once. Inconclusive results are not listed. Where a call stands in place of a potency, no number is given. The source made the active and inactive calls. Calls come from the whole dose curve; as a rule, active = well fitted inhibition curve with a large enough effect; inconclusive = small, poorly fitted or top-dose-only effect, or effect the other way; inactive = flat fitted curve, though single readings scatter.
Potency is the fitted concentration of half-maximal effect.

Chain of Pyruvate kinase (Leishmania mexicana) (Q27686 whole entry, looked up): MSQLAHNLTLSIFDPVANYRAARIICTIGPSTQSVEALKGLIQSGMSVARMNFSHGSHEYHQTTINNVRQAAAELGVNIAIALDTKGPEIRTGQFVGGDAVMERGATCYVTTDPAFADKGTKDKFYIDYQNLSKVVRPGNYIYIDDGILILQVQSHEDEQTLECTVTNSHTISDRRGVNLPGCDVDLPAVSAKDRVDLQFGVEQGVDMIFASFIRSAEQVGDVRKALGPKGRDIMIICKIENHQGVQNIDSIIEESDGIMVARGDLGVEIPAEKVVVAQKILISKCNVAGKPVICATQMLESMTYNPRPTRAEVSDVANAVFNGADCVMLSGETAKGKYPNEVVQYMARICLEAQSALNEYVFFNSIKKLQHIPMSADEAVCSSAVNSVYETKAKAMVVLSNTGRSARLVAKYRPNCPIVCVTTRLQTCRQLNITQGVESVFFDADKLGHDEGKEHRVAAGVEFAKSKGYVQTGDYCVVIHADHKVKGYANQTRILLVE

This assay addresses Pyruvate kinase (Leishmania mexicana) (UniProt Q27686). Briefly: Confirmation Assay for Inhibitors of Leishmania Mexicana Pyruvate Kinase (LmPK): for Probe SAR. To be noted: purified LmPK, ATP generation, Kinase-Glo luminescence; series mostly up to 57.5 µM. Summed up: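 Coupled luminescent assay: ATP produced by LmPK (0.1 nM) from ADP (0.1 mM, ~10-fold below Km) and PEP (0.5 mM, at Km) after 1 h RT, detected with Kinase-Glo. Data scaled between no-enzyme and uninhibited controls.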
(Kinase-Glo reads ATP consumption through a luciferase reaction.)
For the molecule `O=S1(=O)N=C(Oc2cccc3ccccc23)c2ccccc21`, the Potency is 4.11 µM (active).

As to `O=C1NS(=O)(=O)c2ccccc21`, the Potency entry was “inactive”.

In the case of `COc1ccc(Nc2c(-c3ccc(C)o3)nc3ccccn23)cc1`, the Potency entry was “inactive”.

For the molecule `COC(=O)c1ccccc1S(=O)(=O)Nc1ccc(OC)cc1`, the Potency entry is “inactive”.

Regarding `O=C1c2ccccc2C(=O)N1c1ccc(O)cc1`, the Potency entry was “inactive”.

With `Cc1ccc(NS(=O)(=O)c2cc3c(cc2/C=C/c2ccccc2)NC(=O)CO3)cc1C`, the Potency entry was “inactive”.

Regarding `COc1ccc(O)cc1`, the Potency result is “inactive”.

`Nc1ccccc1OC1=NS(=O)(=O)c2ccccc21`: the Potency entry is “inactive”.

As to `COc1ccc(-c2nc3ccccn3c2Nc2ccccc2C)cc1`, the Potency entry is “inactive”.

For `O=C(O)c1ccccc1SC1=NS(=O)(=O)c2ccccc21`, the Potency was 4.61 µM (active) and 8.91 µM (active).

Regarding `O=S1(=O)N=C(N2CCOCC2)c2ccccc21`, the Potency entry was “inactive”.

As for `Cc1ccccc1OC1=NS(=O)(=O)c2ccccc21`, the Potency is 4.43 µM (active).

Turning to `N#Cc1cccnc1SC1=NS(=O)(=O)c2ccccc21`, the Potency was 16.3 µM (active).

On to `Cc1cccc(OC2=NS(=O)(=O)c3ccccc32)c1`, for which the Potency was 7.02 µM (active).

On to `Cc1ccc(Nc2c(-c3ccc(C)s3)nc3ccccn23)cc1`, for which the Potency result is “inactive”.

Take `Cc1ccc(NS(=O)(=O)c2ccc3c(c2)CCC(C)(C)O3)cc1C`: the Potency entry is “inactive”.

Turning to `CC(=O)Nc1cccc(OC2=NS(=O)(=O)c3ccccc32)c1`, the Potency is 2.06 µM (active).

For the molecule `O=C1c2ccccc2C(=O)N1Cc1ccccn1`, the Potency result was “inactive”.

With `O=C1c2ccccc2C(=O)N1C1CCCCC1`, the Potency entry is “inactive”.

On to `Cc1ccc(NS(=O)(=O)c2ccc(F)cc2)cc1C`, for which the Potency result was “inactive”.

Source of the values: PubChem BioAssay AID2561 (National Center for Advancing Translational Sciences (NCATS), 2010).
